In the library only some 3% were active in any assay of this set; here they are far more common.
FBA Mtb inh = Mtb FBA enzyme inhibitors, primary screen, biochemical, fluorescence, strain H37Rv | 360,000 tested, 2.3% active | Fructose-bisphosphate aldolase (Mycobacterium tuberculosis (strain ATCC 25618 / H37Rv)), … | inhibition, % at 1 µM | purified M. tuberculosis FBA, fluorescence read-out; in the data active means inhibition above about 27%
Target sequence (P9WQA3 whole entry, looked up): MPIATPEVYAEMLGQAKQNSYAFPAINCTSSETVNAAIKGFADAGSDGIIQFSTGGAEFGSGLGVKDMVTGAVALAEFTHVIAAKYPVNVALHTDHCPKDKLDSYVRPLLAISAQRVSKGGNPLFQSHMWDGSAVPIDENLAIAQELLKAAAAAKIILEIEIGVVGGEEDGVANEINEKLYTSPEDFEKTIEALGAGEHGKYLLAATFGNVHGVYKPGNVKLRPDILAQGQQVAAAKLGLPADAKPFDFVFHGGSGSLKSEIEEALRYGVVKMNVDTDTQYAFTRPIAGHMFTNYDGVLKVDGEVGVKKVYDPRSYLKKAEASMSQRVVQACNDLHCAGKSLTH
Rv3671c protease = Rv3671c serine protease inhibitors, primary screen, biochemical, fluorescence polarization, M. tuberculosis H37Rv | P9WHR9 | inhibition, % at 5.96 µM | 320,000 tested, 0.048% active | AID 2606, 2010; in the data active means inhibition above about 38%;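 further: extracellular domain of Rv3671c used as enzyme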
Target sequence (P9WHR9 whole entry, looked up, the tested form may be a part): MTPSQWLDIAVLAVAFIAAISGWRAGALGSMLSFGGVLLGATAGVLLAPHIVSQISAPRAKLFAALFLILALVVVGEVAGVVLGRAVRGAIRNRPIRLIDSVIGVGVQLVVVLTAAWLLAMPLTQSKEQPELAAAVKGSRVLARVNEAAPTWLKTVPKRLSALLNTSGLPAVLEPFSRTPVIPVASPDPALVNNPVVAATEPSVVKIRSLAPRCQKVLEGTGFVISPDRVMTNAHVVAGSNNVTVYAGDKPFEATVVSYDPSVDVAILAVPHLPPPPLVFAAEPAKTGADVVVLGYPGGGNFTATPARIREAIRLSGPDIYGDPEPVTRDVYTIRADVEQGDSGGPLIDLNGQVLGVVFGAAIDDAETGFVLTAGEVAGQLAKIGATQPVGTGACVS
BioA inh = M. tuberculosis BioA enzyme inhibitors, primary screen, biochemical, plate reader, single point, HTS; 7,8-diaminopelargonic acid synthase BioA (Mycobacterium tuberculosis); purified M. tuberculosis BioA enzyme; inhibition, % at 9.99 µM; 360,000 tested, 0.096% active; AID 602481, 2012; in the data active means inhibition above about 40%
GDH-TPI inh = GDH-TPI coupling enzyme inhibitors, primary screen, artefact control for M. tuberculosis FBA inhibitor project, biochemical, absorbance, full deck. inhibition, % at 4.8 µM. GDH-TPI coupled enzyme counterscreen, NADH absorbance. 360,000 tested, 1.2% active; in the data active means inhibition above about 30%
FadD28 FP inh = inhibitors of FadD28 bisubstrate probe binding, primary screen, biochemical, fluorescence polarization, single point; Mycobacterium tuberculosis FadD28 fatty-acid-AMP ligase; 360,000 tested, 0.22% active; inhibition, % at 12.5 µM; in the data active means inhibition above about 8.5%, passing the limit was not always enough
Each line names hits and unclear results; the compound was inactive in the other large screens; ! = not confirmed by another sample.

Cc1cccc(NC(=S)N(CCCN2CCOCC2)Cc2cn(C)c3ccccc23)c1	none
O=S(=O)(O)c1ccc(N2N=C(c3ccccc3)CC2c2ccccc2)cc1 (stereo unspecified)	FBA Mtb inh active (no result: BioA inh)
COc1ccc(CNC(=O)C[C@H]2C[C@@H]3c4cc(NC(=O)CC5CC5)ccc4O[C@@H]3[C@H](CO)O2)cc1	none (no result: FBA Mtb inh, Rv3671c protease, GDH-TPI inh, FadD28 FP inh)
CCOC(=O)/C(=N\Nc1ccccc1)S(=O)(=O)c1ccccc1	GDH-TPI inh 31.0
CCC(C)Nc1cc(C)c(C#N)c2nc3ccccc3n12 (stereo unspecified)	FBA Mtb inh active
Cc1cc(-c2nc3cccnc3s2)ccc1NS(=O)(=O)c1cccs1	FBA Mtb inh active, GDH-TPI inh 41.9
CCOC(=O)c1c(-c2ccc(C)s2)csc1NC(=O)c1cccs1	FadD28 FP inh 16.7
Cc1ccc(S(=O)(=O)Nc2cccc3c2O[C@H](CN(C)C(=O)Nc2c(C)noc2C)[C@@H](C)CN([C@@H](C)CO)C3=O)cc1	none (no result: FBA Mtb inh, Rv3671c protease, GDH-TPI inh, FadD28 FP inh)
Cc1cc(C)c2c(n1)nn1c(NCCOCCO)cc(C)nc21	FBA Mtb inh active
Cc1cccn2c(=O)c3cc(C(=O)N4CCCC(C)C4)sc3nc12 (stereo unspecified)	none
Cc1ccccc1OCc1nc(C#N)c(N2CCCC2)o1	none (no result: BioA inh)
CO[C@H]1CC[C@@H]2CCN(C)C(=O)[C@H](C)[C@@H](OC)CN(C)C(=O)c3cc(C#N)ccc3OC[C@H]1O2	none (no result: FBA Mtb inh, Rv3671c protease, GDH-TPI inh, FadD28 FP inh)
O=C1NC(=O)N(Cc2ccc(F)cc2)C(=O)/C1=C\c1ccoc1	FadD28 FP inh 11
Cc1ccc2c(c1)COc1c3ccc(C(=O)N[C@@H](CO)C(C)C)cc3nn1-2	FBA Mtb inh 33
CCc1ccc(Nc2ncc3c(n2)CC(C)CC3=O)cc1 (stereo unspecified)	none (no result: BioA inh)
Cc1ccc2nc(-c3ccc(N4C(=NC(=O)CCC(=O)O)SC5CS(=O)(=O)CC54)cc3)sc2c1 (stereo unspecified)	FBA Mtb inh 66
COCCNc1nc(Nc2ccc(C(=O)OC)cc2)c2sccc2n1	GDH-TPI inh 31 (no result: Rv3671c protease)
NS(=O)(=O)c1ccc(NC(=O)c2cc(-c3cccs3)nc3ccccc23)cc1	none (no result: BioA inh)
Cc1cc(O)c(-c2cc(C(=O)Nc3sc4c(c3C(=O)NCc3ccco3)CCC4)[nH]n2)cc1C	GDH-TPI inh 34.2 (no result: BioA inh)
COc1ccc(N(CCC#N)C(=O)/C(C#N)=C\c2cccs2)cc1	GDH-TPI inh 37.0 (no result: BioA inh)
Cc1noc(C)c1S(=O)(=O)Nc1cccc2c1O[C@H](CN(C)S(C)(=O)=O)[C@H](C)CN([C@H](C)CO)C2=O	none (no result: FBA Mtb inh, Rv3671c protease, GDH-TPI inh, FadD28 FP inh)
CC1=C(C#N)c2nc(N)c(C#N)c(C)c2/C1=C\c1ccc(OCC(=O)O)c(Cl)c1	FadD28 FP inh 14 (no result: BioA inh)
COc1ccc(C(=O)OC(C)CN2CCOCC2)cc1 (stereo unspecified)	none
COc1ccc(CNc2oc(-c3cccc4ccccc34)nc2C#N)cc1	FBA Mtb inh 147
CCCCCC(=O)Nc1c2c(nc3ccccc13)CCC2	none
COc1ccc2cc3cc(C(=O)NCc4cccs4)oc3nc2c1	FBA Mtb inh active, GDH-TPI inh 31.1
CCC(=O)Nc1ccc2c(c1)OC[C@H](C)N(C(=O)CN(C)C)C[C@H](C)[C@@H](OC)CN(C)C2=O	none (no result: FBA Mtb inh, Rv3671c protease, GDH-TPI inh, FadD28 FP inh)
COc1ccccc1CNC(=O)C1CCCN(S(=O)(=O)c2cnc[nH]2)C1 (stereo unspecified)	none
Cc1noc(/C=C/N(C)C)c1S(=O)(=O)N1CCCC(C(=O)NCc2cccs2)C1 (stereo unspecified)	GDH-TPI inh 37.8
N#Cc1nc(-c2ccc(F)cc2)oc1N1CCCCC1	FBA Mtb inh 178.2
C[C@H](CO)N1C[C@H](C)[C@@H](CN(C)C(=O)Nc2ccccc2)Oc2ncc(Br)cc2C1=O	none (no result: FBA Mtb inh, Rv3671c protease, GDH-TPI inh, FadD28 FP inh)
COCCn1c(=S)[nH]c2sc3c(c2c1=O)CCC(C)C3 (stereo unspecified)	FadD28 FP inh 12
O=C(O)Cc1ccc(C(=O)c2cccs2)s1	GDH-TPI inh 37
COc1ccc(CCNC(=O)Nc2ccc3c(c2)c(=O)n(C)n3Cc2ccc(F)cc2)cc1OC	FBA Mtb inh 117.9 (no result: Rv3671c protease)
O=C(Nc1cc(Cl)cc(Cl)c1)c1coc(=O)c(Br)c1	FBA Mtb inh 136.5, GDH-TPI inh 32.4
CN(C)Cc1c(O)ccc2c3c(c(=O)oc12)CCCCC3	FBA Mtb inh active (no result: BioA inh)
CCOc1ccc2c(C)c(C(=O)O)oc2c1OCC	FBA Mtb inh 155.9
CCc1cc2c(=O)c(-c3nc4ccccc4n3C)coc2c(CN2CCCCC2)c1O	none (no result: Rv3671c protease, FadD28 FP inh)
O=C(N/N=C/c1ccsc1)c1cc(-c2cccs2)nc2ccccc12	none
COc1cc(/C=N/NC(=O)Cn2cnc3c2c(=O)n(C)c(=O)n3C)cc(OC)c1OC	none
O=C(N/N=C/C(Cl)=C/c1ccccc1)c1cnccn1	GDH-TPI inh 86
COc1ccc(/C=C\C(=O)c2c(O)ccc3c(C)cc(=O)oc23)cc1OC	GDH-TPI inh 52.2
COc1ccc2cc3cc(C(=O)NCCN4CCc5ccccc5C4)sc3nc2c1	none (no result: BioA inh)
NS(=O)(=O)c1ccc(N2N=C(c3ccccc3)CC2c2ccccc2Cl)cc1 (stereo unspecified)	FBA Mtb inh 188 (no result: Rv3671c protease)
COCCn1c(O)c(/C=N/NC(=O)CSC(=S)N2CCCC2)c(=O)[nH]c1=S	GDH-TPI inh 31.6
Fc1ccc(-c2ccc(/C=N\n3cnnc3)o2)cc1Cl	GDH-TPI inh 42 (no result: BioA inh)
O=[N+]([O-])c1cccc(COc2ncnc3cc([N+](=O)[O-])ccc23)c1	GDH-TPI inh 35
Cn1c(=O)c2cc(NC(=O)NCc3ccc(F)cc3)ccc2n1C	FBA Mtb inh 162 (no result: Rv3671c protease)
COCCCNC(=O)c1ccc2c(c1)ncn2-c1ccc(C)cc1C	FBA Mtb inh 150 (no result: FadD28 FP inh)
Cc1ccc(-c2ccc(/C=N\n3cnnc3)o2)c(Br)c1	GDH-TPI inh 45
C[C@H]1CN([C@@H](C)CO)C(=O)Cc2cc(NC(=O)Cc3ccccc3)ccc2O[C@H]1CN(C)S(C)(=O)=O	none (no result: FBA Mtb inh, Rv3671c protease, GDH-TPI inh, FadD28 FP inh)
CCS(=O)(=O)Nc1ccc2c(c1)C(=O)N(C)C[C@@H](OC)[C@H](C)CN(C(=O)C1CC1)[C@@H](C)CO2	none (no result: FBA Mtb inh, Rv3671c protease, GDH-TPI inh, FadD28 FP inh)
COc1ccccc1NC(=O)N[C@@H]1CC[C@@H](CCn2cc(-c3cccnc3)nn2)O[C@@H]1CO	none (no result: FBA Mtb inh, Rv3671c protease, GDH-TPI inh, FadD28 FP inh)
CC(C)NC(=O)Nc1ccc2c(c1)CC(=O)N([C@@H](C)CO)C[C@@H](C)[C@@H](CN(C)C(=O)NC1CCCCC1)O2	none (no result: FBA Mtb inh, Rv3671c protease, GDH-TPI inh, FadD28 FP inh)
CCCC#Cc1cnc2c(c1)C(=O)N([C@@H](C)CO)C[C@@H](C)[C@H](CN(C)Cc1ccncc1)O2	none (no result: FBA Mtb inh, Rv3671c protease, GDH-TPI inh, FadD28 FP inh)
O=C(O)Cn1c(-c2ccccc2)nc2ccccc21	none
O=C(C1CCCC1)N1C[C@H]2[C@@H](c3ccccc31)[C@H](CO)N2C(=O)c1ccccc1F	none (no result: FBA Mtb inh, Rv3671c protease, GDH-TPI inh, FadD28 FP inh)
O=C(C[C@H]1CC[C@@H]2[C@H](COC[C@H](O)CN2C(=O)c2cccnc2)O1)NCc1ccccc1	none (no result: FBA Mtb inh, Rv3671c protease, GDH-TPI inh, FadD28 FP inh)
COCCN1C=C(C(=O)OC)C(c2cc3c(cc2Br)OCO3)C(C(=O)OC)=C1	none (no result: FBA Mtb inh, BioA inh, GDH-TPI inh, FadD28 FP inh)
CCN(C[C@H]1N[C@@H](CO)[C@H]1c1ccccc1)C(=O)c1ccccc1	none (no result: FBA Mtb inh, Rv3671c protease, GDH-TPI inh, FadD28 FP inh)

Assay outcomes (PubChem BioAssay)
